In the supplement of paper PMC11219838:
Values without a mark were called inactive.

How the values were obtained:
Settings in all cases: 60 µM; 5 days; temperature: 20 °C
[1] = system: Meloidogyne hapla J2; experiment: proportion of mobile M. hapla J2 relative to DMSO control (fraction of DMSO control); higher = more viable, less nematicidal, active = 0.7 or less
How it was run: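 About 25 M. hapla J2 were placed in each well of a 96-well plate in distilled water, and compound was pinned in to a final 60 µM with 0.6% v/v DMSO. The sealed plates were shaken at 200 rpm at 20 °C for 5 days, after which 2 µL of 1 M NaOH went into each well. Mobility was then scored under the microscope and divided by the mean value from DMSO-only wells on the same plate. Each plate held eight such DMSO wells, and two biological replicates were averaged.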

[2] = system: Caenorhabditis elegans dauer (daf-2(e1370)); experiment: proportion of mobile C. elegans dauer larvae relative to DMSO control (fraction of DMSO control); higher = more viable, less nematicidal, active = 0.63 or less; extreme values may be limits of the assay
How it was run: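 Synchronized C. elegans larvae were kept for 48 h at 25 °C on MYOB plates seeded with E. coli OP50 to induce dauer formation, and roughly 20 dauers were transferred into each well of a 96-well plate containing liquid NGM. Compound was pinned in to a final concentration of 60 µM with 0.6% v/v DMSO, and the sealed plates were shaken at 200 rpm for 5 days at 20 °C. The fraction of mobile worms was scored under a dissection microscope against DMSO-only wells and averaged across two biological replicates.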

[3] = system: Ditylenchus dipsaci; experiment: proportion of mobile D. dipsaci (mixed stage) relative to DMSO control (fraction of DMSO control); higher = more viable, less nematicidal, active = 0.86 or less; extreme values may be limits of the assay
How it was run: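 Ditylenchus dipsaci nematodes were cultured on pea plants in Gamborg B-5 agar, then extracted into water through a filter funnel, and roughly 20 worms in distilled water were placed in each well of a 96-well plate. Compound was pinned in to a final concentration of 60 µM (0.6% v/v DMSO), and the sealed plates were shaken at 200 rpm for 5 days at 20 °C. Mobile worms were counted under the microscope after 2 µL of 1 M NaOH was added. Mobility is given relative to DMSO controls as the mean of two biological replicates.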

SMILES: CCCOc1ccc(-c2nc(-c3cccnc3)no2)cc1
- proportion of mobile M. hapla J2 [1]: 0.945
- proportion of mobile C. elegans dauer larvae [2]: 1
- proportion of mobile D. dipsaci [3]: 1

SMILES: CC(C)(C)C(=O)Nc1ccccc1-c1nc(-c2ccncc2)no1
- proportion of mobile M. hapla J2 [1]: 1
- proportion of mobile C. elegans dauer larvae [2]: 1
- proportion of mobile D. dipsaci [3]: 1

SMILES: Brc1ccc(OCc2nc(-c3cccnc3)no2)cc1
- proportion of mobile M. hapla J2 [1]: 0.955
- proportion of mobile C. elegans dauer larvae [2]: 1
- proportion of mobile D. dipsaci [3]: 1

SMILES: O=C(CSc1nnc(-c2ccco2)o1)Nc1cccc(C(F)(F)F)c1
- proportion of mobile M. hapla J2 [1]: 0.879
- proportion of mobile C. elegans dauer larvae [2]: 1
- proportion of mobile D. dipsaci [3]: 1

SMILES: O=C(CSc1nnc(-c2cccc(Cl)c2)o1)Nc1nccs1
- proportion of mobile M. hapla J2 [1]: 0.894
- proportion of mobile C. elegans dauer larvae [2]: 1
- proportion of mobile D. dipsaci [3]: 1

SMILES: Clc1cc(Br)ccc1OCc1nc(-c2ccccn2)no1
- proportion of mobile M. hapla J2 [1]: 1.01
- proportion of mobile C. elegans dauer larvae [2]: 1
- proportion of mobile D. dipsaci [3]: 1

SMILES: COC(=O)CSc1nnc(-c2ccc(C(C)(C)C)cc2)o1
- proportion of mobile M. hapla J2 [1]: 0.976
- proportion of mobile C. elegans dauer larvae [2]: 1
- proportion of mobile D. dipsaci [3]: 1

SMILES: Cc1ccc(OCc2nc(-c3ccc(F)cc3)no2)cc1C
- proportion of mobile M. hapla J2 [1]: 1.03
- proportion of mobile C. elegans dauer larvae [2]: 1
- proportion of mobile D. dipsaci [3]: 1

SMILES: Cc1cc(Br)ccc1OCc1nc(-c2ccncc2)no1
- proportion of mobile M. hapla J2 [1]: 1.01
- proportion of mobile C. elegans dauer larvae [2]: 1
- proportion of mobile D. dipsaci [3]: 1

SMILES: COc1ccc(-c2nc(-c3ccc(C(F)(F)F)cc3)no2)cc1
- proportion of mobile M. hapla J2 [1]: 0.966
- proportion of mobile C. elegans dauer larvae [2]: 1
- proportion of mobile D. dipsaci [3]: 1

SMILES: COc1ccccc1OCc1nc(-c2ccc(Cl)cc2)no1
- proportion of mobile M. hapla J2 [1]: 1.01
- proportion of mobile C. elegans dauer larvae [2]: 1
- proportion of mobile D. dipsaci [3]: 1

SMILES: CC(C)(C)NC(=O)c1ccccc1-c1nc(-c2ccccc2)no1
- proportion of mobile M. hapla J2 [1]: 0.886
- proportion of mobile C. elegans dauer larvae [2]: 1
- proportion of mobile D. dipsaci [3]: 1

SMILES: COc1cccc(OCc2nc(-c3cccc(C)c3)no2)c1
- proportion of mobile M. hapla J2 [1]: 0.866
- proportion of mobile C. elegans dauer larvae [2]: 1
- proportion of mobile D. dipsaci [3]: 1

SMILES: COc1ccccc1-c1nnc(SCc2ccc(C#N)cc2)o1
- proportion of mobile M. hapla J2 [1]: 0.897
- proportion of mobile C. elegans dauer larvae [2]: 1
- proportion of mobile D. dipsaci [3]: 1

SMILES: COc1ccc(-c2nnc(SCC(=O)c3ccc(C)o3)o2)cc1
- proportion of mobile M. hapla J2 [1]: 1
- proportion of mobile C. elegans dauer larvae [2]: 1
- proportion of mobile D. dipsaci [3]: 1

SMILES: COc1ccc(-c2noc(-c3ccc(C)c(Cl)c3)n2)cc1
- proportion of mobile M. hapla J2 [1]: 0.986
- proportion of mobile C. elegans dauer larvae [2]: 1
- proportion of mobile D. dipsaci [3]: 1

SMILES: Brc1ccc(OCc2nc(-c3ccncc3)no2)cc1
- proportion of mobile M. hapla J2 [1]: 0.995
- proportion of mobile C. elegans dauer larvae [2]: 1
- proportion of mobile D. dipsaci [3]: 1

SMILES: Clc1cccc(OCc2nc(-c3cccs3)no2)c1
- proportion of mobile M. hapla J2 [1]: 0.942
- proportion of mobile C. elegans dauer larvae [2]: 0.5 (active)
- proportion of mobile D. dipsaci [3]: 1

SMILES: CCOc1ccccc1-c1nnc(SCC(=O)N2CCC(C)CC2)o1
- proportion of mobile M. hapla J2 [1]: 0.856
- proportion of mobile C. elegans dauer larvae [2]: 1
- proportion of mobile D. dipsaci [3]: 1

SMILES: Cc1ccc(-c2nc(-c3ccccc3)no2)cc1Cl
- proportion of mobile M. hapla J2 [1]: 0.996
- proportion of mobile C. elegans dauer larvae [2]: 1
- proportion of mobile D. dipsaci [3]: 1

SMILES: Clc1ccc(SCc2nc(-c3cccnc3)no2)cc1
- proportion of mobile M. hapla J2 [1]: 0.938
- proportion of mobile C. elegans dauer larvae [2]: 0.156 (active)
- proportion of mobile D. dipsaci [3]: 1

SMILES: FC(F)(F)c1cccc(-c2noc(-c3cccs3)n2)c1
- proportion of mobile M. hapla J2 [1]: 0.893
- proportion of mobile C. elegans dauer larvae [2]: 1
- proportion of mobile D. dipsaci [3]: 1

SMILES: C=CCOc1ccc(-c2nc(-c3cccnc3)no2)cc1
- proportion of mobile M. hapla J2 [1]: 0.965
- proportion of mobile C. elegans dauer larvae [2]: 0.5 (active)
- proportion of mobile D. dipsaci [3]: 0.5 (active)

SMILES: Clc1ccccc1OCc1nc(-c2ccccn2)no1
- proportion of mobile M. hapla J2 [1]: 1
- proportion of mobile C. elegans dauer larvae [2]: 1
- proportion of mobile D. dipsaci [3]: 1

SMILES: COc1ccccc1OCc1nc(-c2cccc(Br)c2)no1
- proportion of mobile M. hapla J2 [1]: 0.499 (active)
- proportion of mobile C. elegans dauer larvae [2]: 1
- proportion of mobile D. dipsaci [3]: 1

SMILES: Cc1cccc(-c2noc(COc3ccc(Br)cc3)n2)c1
- proportion of mobile M. hapla J2 [1]: 0.882
- proportion of mobile C. elegans dauer larvae [2]: 1
- proportion of mobile D. dipsaci [3]: 1

SMILES: COc1ccccc1-c1nc(-c2cccc(Br)c2)no1
- proportion of mobile M. hapla J2 [1]: 1.04
- proportion of mobile C. elegans dauer larvae [2]: 1
- proportion of mobile D. dipsaci [3]: 1

SMILES: O=C(CSc1nnc(-c2ccco2)o1)Nc1ccc(Br)cc1
- proportion of mobile M. hapla J2 [1]: 1.05
- proportion of mobile C. elegans dauer larvae [2]: 1
- proportion of mobile D. dipsaci [3]: 1

SMILES: Cc1ccc(-c2nnc(SCc3ccccc3C)o2)cc1
- proportion of mobile M. hapla J2 [1]: 1.06
- proportion of mobile C. elegans dauer larvae [2]: 1
- proportion of mobile D. dipsaci [3]: 1

SMILES: CC1CC(C)CN(C(=O)CSc2nnc(-c3cccc(Cl)c3)o2)C1 (configuration not stated)
- proportion of mobile M. hapla J2 [1]: 1.04
- proportion of mobile C. elegans dauer larvae [2]: 1
- proportion of mobile D. dipsaci [3]: 1

SMILES: Cc1ccc(-c2noc(-c3ccc(Br)cc3)n2)cc1
- proportion of mobile M. hapla J2 [1]: 1.05
- proportion of mobile C. elegans dauer larvae [2]: 1
- proportion of mobile D. dipsaci [3]: 1

SMILES: CCCOc1ccc(-c2nc(-c3ccncc3)no2)cc1
- proportion of mobile M. hapla J2 [1]: 0.85
- proportion of mobile C. elegans dauer larvae [2]: 0.5 (active)
- proportion of mobile D. dipsaci [3]: 1

SMILES: COc1ccccc1NC(=O)c1ccccc1-c1nc(-c2ccccc2F)no1
- proportion of mobile M. hapla J2 [1]: 1.02
- proportion of mobile C. elegans dauer larvae [2]: 1
- proportion of mobile D. dipsaci [3]: 1

SMILES: CC(=O)Nc1ccc(C(=O)CSc2nnc(-c3cccc(Br)c3)o2)cc1
- proportion of mobile M. hapla J2 [1]: 1.01
- proportion of mobile C. elegans dauer larvae [2]: 1
- proportion of mobile D. dipsaci [3]: 1
